Measured values taken from PubChem BioAssay (NCI).
Compounds without any hit were thinned out: in the full panel of roughly 79,000, 15% have a hit. Rule as the data show it: active = growth inhibition above about 70%; inactive = the rest.

Tests used:
[1] = NCI Yeast Anticancer Drug Screen. Data for the rad50 strain (AID 155);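 also: 0% = growth of vehicle-only cultures of the same strain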; conditions: S. cerevisiae rad50 strain growth inhibition; at 50.0 µM; active compounds read high
Procedure, shortened: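 Cells are treated with compound, grown, and their growth is then scored against vehicle-only cultures of the same repair-deficient yeast strain.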

[2] = NCI Yeast Anticancer Drug Screen. Data for the mec2-1 strain (AID 157); conditions: S. cerevisiae mec2-1 strain, at 50.0 µM, active compounds read high
Procedure, shortened: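 Strain: mec2-1 (DNA repair/cell cycle alteration). Compound exposure, then growth measured; inhibition expressed relative to vehicle.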

[3] = NCI Yeast Anticancer Drug Screen. Data for the sgs1 mgt1 strain (AID 161);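 also: 0% = growth of cultures given vehicle only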; conditions: S. cerevisiae sgs1 mgt1 strain, at 50.0 µM, active compounds read high
Procedure, shortened: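 Read-out: growth inhibition vs vehicle controls. Cells: mutant yeast strain deficient in DNA damage repair.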

[4] = NCI Yeast Anticancer Drug Screen. Data for the cln2 rad14 strain (AID 165);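 also: 0% = growth equal to vehicle treated cultures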; conditions: S. cerevisiae cln2 rad14 strain, at 50.0 µM, active compounds read high
Procedure, shortened: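 Compounds are applied to the cln2 rad14 yeast strain, and growth is then compared with that of vehicle-treated cultures to give inhibition.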

[5] = NCI Yeast Anticancer Drug Screen. Data for the bub3 strain (AID 167); conditions: S. cerevisiae bub3 mutant strain, at 50.0 µM, active compounds read high
Procedure, shortened: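 Part of a panel of yeast mutants defective in DNA damage repair or cell cycle regulation. Each strain is grown with compound, and inhibition is calculated relative to solvent-treated cultures.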

[6] = NCI Yeast Anticancer Drug Screen. Data for the mlh1 rad18 strain (AID 175); conditions: S. cerevisiae mlh1 rad18 strain growth inhibition; at 50.0 µM; active compounds read high
Procedure, shortened: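 Read-out is yeast growth inhibition, calculated against vehicle-only controls. The compound was applied to a strain engineered with DNA damage repair alterations.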

Measured: growth inhibition

COC(=O)/C=C/c1cc2c(cc1-c1c(C(=O)O)cc(OC)c(OC)c1OC)OCO2
inactive: [1] -11.2% | [2] -0.55% | [3] -18.8% | [4] -3.4% | [5] -28.4% | [6] -8.05%

O=C1/C(=C/c2ccc3c(c2)OCO3)SC2C=Nc3ccccc3N12 (configuration not stated)
inactive: [1] -14% | [2] -20.3% | [3] 1.2% | [4] -7.45% | [5] 2.5% | [6] -8.65%

CCC1(C)N=C(C(N)=O)c2ncn(N=C(C)C)c2N1 (configuration not stated)
inactive: [1] -15.8% | [2] -30.2% | [3] -24.3% | [4] 14.2% | [5] -10.5% | [6] -16.6%

O=C(NCC(O)CNC(=O)C(F)(F)F)C(F)(F)F
inactive: [1] 5.2% | [2] 7.75% | [3] 8.75% | [4] 28.4% | [5] 14.4% | [6] -27.2%

NC1=NC(=O)C(CC(=O)Nc2ccc(Cl)cc2Cl)S1 (configuration not stated)
inactive: [1] -12.4% | [2] -17.6% | [3] -15.2% | [4] 3.3% | [5] -5.6% | [6] -5.6%

CC(C)(C)c1ccc(-n2c3nc(=O)n(-c4ccccc4CO)c(=O)c-3cc3ccccc32)cc1
inactive: [1] -9.75% | [2] -12.8% | [3] -9.5% | [4] -11.6% | [5] -0.95% | [6] 4.95%

[O-][n+]1c2ccccc2nn1-c1ccccc1
inactive: [1] -9.1% | [2] -4.25% | [3] -2.65% | [4] -21.4% | [5] -7.2% | [6] -13.8%

CCN(CC)CCCCCOC(=O)c1ccccc1
inactive: [1] 23.2% | [2] 28.2% | [3] 48.5% | [4] 40% | [5] 43.4% | [6] 18.6%

COc1cc2c(cc1OC)C(C(CO)CO)N(CC(O)CCl)CC2 (configuration not stated)
inactive: [1] -25.6% | [2] -16.1% | [3] -26% | [4] -6.65% | [5] -13.9% | [6] -30.8%

O=C(c1cccc(Cl)c1)c1cccc(Cl)c1
inactive: [1] 1.2% | [2] -14.8% | [3] -0.9% | [4] 2.35% | [5] 5.15% | [6] -3.25%

CCCC(=O)OC(CCC1CCCO1)CCC1CCCO1 (configuration not stated)
inactive: [1] 0.3% | [2] -14.9% | [3] 10.4% | [4] 23.9% | [5] -6.35% | [6] 19.6%

CC1=CC(=C2C=CC(=O)C=C2)C=C(C)N1C
inactive: [1] 5.6% | [2] -5.55% | [3] -8.05% | [4] -4.5% | [5] 2.4% | [6] -3.65%

N=C1N=Nc2nc(CC(=O)c3ccc(Cl)cc3Cl)c(O)n21
inactive: [1] -9.8% | [2] -8.35% | [3] 1.05% | [4] -31.5% | [5] -11.8% | [6] -37.6%

COc1ccc(OC)c(C(c2cc(OC)ccc2OC)C(Cl)(Cl)Cl)c1
inactive: [1] 0.45% | [2] -13.2% | [3] -5.3% | [4] -6.45% | [5] -6% | [6] 14.6%

S=c1[nH]c2ccccc2n2cccc12
inactive: [1] 14.9% | [2] -7.15% | [3] 27.4% | [4] 12.8% | [5] -12.3% | [6] 19.2%

CC(=O)NCS(=O)(=O)O
inactive: [1] -25.3% | [2] -13.4% | [3] -0.9% | [4] -34% | [5] -12.3% | [6] -9.55%

CCCN(CCC)C(=O)c1ccc(C(C)C)cc1
inactive: [1] 11.2% | [2] 7.05% | [3] 19.1% | [4] -6.8% | [5] 9.7% | [6] 9.7%

C=C1C2CC(OC(C)=O)C3(C)C(c4ccoc4)OC(=O)[C@@H](O)[C@]13OC1C[C@H](OC(C)=O)C(C)(C)[C@H](C(O)C(=O)OC)[C@]12C (some centres not stated)
inactive: [1] -11.8% | [2] -34.4% | [3] 2.4% | [4] 3.45% | [5] -8.1% | [6] 0.25%

COc1cccc[n+]1C
inactive: [1] 10.2% | [2] 3.45% | [3] -2.15% | [4] 8.3% | [5] 5.4% | [6] 7.45%

O=C(CN1C(=O)c2ccccc2C1=O)NCCO
inactive: [1] -26.8% | [2] -29.1% | [3] -11.8% | [4] -11.7% | [5] -29.1% | [6] -17.2%

CN(C)Cc1ccccc1COC(=O)/C=C/c1ccccc1
inactive: [1] 11.3% | [2] 7.5% | [3] 8.8% | [4] 10.1% | [5] 7.4% | [6] 8.95%

COc1ccc(-c2c3c(nc4nc(SCC(=O)c5ccc(Br)cc5)nc(N)c24)CCCC3)cc1OC
inactive: [1] 0.05% | [2] -17.2% | [3] -27.9% | [4] -0.55% | [5] -16.6% | [6] 9.65%

Cc1ccc(/C(O)=C/c2nc3ccccc3oc2=O)cc1
inactive: [1] 20.2% | [2] 35.4% | [3] -7.5% | [4] -18.7% | [5] 25.9% | [6] 0.85%

NC(=O)CCCCCCCCCCBr
inactive: [1] 15.6% | [2] 21.2% | [3] 8.85% | [4] 20.2% | [5] 22.8% | [6] 42.3%

Cc1cccc(C(N)=S)n1
inactive: [1] 14.9% | [2] 7.5% | [3] 11.1% | [4] 23.9% | [5] 18.8% | [6] 22.5%

CC1=C(c2ccco2)C(c2ccco2)OC1=O (configuration not stated)
inactive: [1] 8.45% | [2] 27.2% | [3] 15.9% | [4] -16.6% | [5] 18.3% | [6] -7.3%

COc1ccc(C(=O)c2c(C(=O)O)ccc3ccccc23)cc1
inactive: [1] 9.55% | [2] 2.25% | [3] 11.3% | [4] -39.3% | [5] 6.75% | [6] -21.5%

CCCOC1(C)Oc2cc3c(cc2C(c2cc(OC)c(OC)c(OC)c2)C1C)OCO3 (configuration not stated)
inactive: [1] 10.3% | [2] 2.7% | [3] -4.4% | [4] 45.4% | [5] 18.6% | [6] 14.7%

COC(=O)c1ccc(C=O)[nH]1
inactive: [1] 8% | [2] -22.1% | [3] 0.55% | [4] -10.5% | [5] 4.7% | [6] 7.25%

NC(=O)CS(=O)CC(N)C(=O)O (configuration not stated)
inactive: [1] -5.9% | [2] -34.4% | [3] -46% | [4] -57.1% | [5] -10.9% | [6] -29.6%

O=S(=O)(c1ccccc1)N1CN(S(=O)(=O)c2ccccc2)CN(S(=O)(=O)c2ccccc2)C1
inactive: [1] 0.95% | [2] -9.35% | [3] 19.5% | [4] 10.6% | [5] 17.9% | [6] 6.35%

CCc1cc(C)cc(CC)c1N
inactive: [1] 5.45% | [2] -14.2% | [3] -8.55% | [4] -24.6% | [5] 20.9% | [6] 3.8%

NC(Cc1ccc(O)cc1)C(=O)OCc1ccccc1 (configuration not stated)
inactive: [1] -6.45% | [2] 0.5% | [3] 15.1% | [4] -11.2% | [5] 34.2% | [6] -3.75%

CCCCCCNc1ncnc2c1cnn2C
inactive: [1] 5.3% | [2] 6.85% | [3] 1.45% | [4] -17.9% | [5] 38.7% | [6] 3.4%

COC(=O)CC(C(C(=O)OC)C(=O)OC)N1C(=O)OC(c2ccccc2)C1c1ccccc1 (configuration not stated)
inactive: [1] 7.75% | [2] -10.5% | [3] -2.95% | [4] 9.4% | [5] -18% | [6] 3.4%

O=C(CP(=O)(c1ccccc1)c1ccccc1)c1cccc(C(=O)CP(=O)(c2ccccc2)c2ccccc2)c1
inactive: [1] -6.35% | [2] -10.1% | [3] -7.05% | [4] -15.7% | [5] -21.1% | [6] -2.4%

CCC(=O)C(C)C1=Nc2nnc(CCCCCCCc3nnc4n3C(=O)C(C(C)C(=O)CC)=N4)n2C1=O (configuration not stated)
inactive: [1] -13.7% | [2] 12.3% | [3] 11.8% | [4] -7.4% | [5] -3.05% | [6] -4.35%
